Data on 68 compounds can be found in ChEMBL document CHEMBL1201862, “PubChem BioAssay data set” (2004).

About 2,100 (0.53%) of roughly 400,000 compounds were called active. Inconclusive results (about 14%) are left out. The rule behind the calls is not given here. The entries come from a sample that favours actives as a whole.

In this assay the target is Ataxin-2 (Homo sapiens) (UniProt Q99700). Nature of the assay: qHTS for Inhibitors of ATXN expression. Format: functional. In general terms: Quantitative high-throughput screening tests each substance at several concentrations.
Chain of Ataxin-2 (Homo sapiens) (Q99700 whole entry): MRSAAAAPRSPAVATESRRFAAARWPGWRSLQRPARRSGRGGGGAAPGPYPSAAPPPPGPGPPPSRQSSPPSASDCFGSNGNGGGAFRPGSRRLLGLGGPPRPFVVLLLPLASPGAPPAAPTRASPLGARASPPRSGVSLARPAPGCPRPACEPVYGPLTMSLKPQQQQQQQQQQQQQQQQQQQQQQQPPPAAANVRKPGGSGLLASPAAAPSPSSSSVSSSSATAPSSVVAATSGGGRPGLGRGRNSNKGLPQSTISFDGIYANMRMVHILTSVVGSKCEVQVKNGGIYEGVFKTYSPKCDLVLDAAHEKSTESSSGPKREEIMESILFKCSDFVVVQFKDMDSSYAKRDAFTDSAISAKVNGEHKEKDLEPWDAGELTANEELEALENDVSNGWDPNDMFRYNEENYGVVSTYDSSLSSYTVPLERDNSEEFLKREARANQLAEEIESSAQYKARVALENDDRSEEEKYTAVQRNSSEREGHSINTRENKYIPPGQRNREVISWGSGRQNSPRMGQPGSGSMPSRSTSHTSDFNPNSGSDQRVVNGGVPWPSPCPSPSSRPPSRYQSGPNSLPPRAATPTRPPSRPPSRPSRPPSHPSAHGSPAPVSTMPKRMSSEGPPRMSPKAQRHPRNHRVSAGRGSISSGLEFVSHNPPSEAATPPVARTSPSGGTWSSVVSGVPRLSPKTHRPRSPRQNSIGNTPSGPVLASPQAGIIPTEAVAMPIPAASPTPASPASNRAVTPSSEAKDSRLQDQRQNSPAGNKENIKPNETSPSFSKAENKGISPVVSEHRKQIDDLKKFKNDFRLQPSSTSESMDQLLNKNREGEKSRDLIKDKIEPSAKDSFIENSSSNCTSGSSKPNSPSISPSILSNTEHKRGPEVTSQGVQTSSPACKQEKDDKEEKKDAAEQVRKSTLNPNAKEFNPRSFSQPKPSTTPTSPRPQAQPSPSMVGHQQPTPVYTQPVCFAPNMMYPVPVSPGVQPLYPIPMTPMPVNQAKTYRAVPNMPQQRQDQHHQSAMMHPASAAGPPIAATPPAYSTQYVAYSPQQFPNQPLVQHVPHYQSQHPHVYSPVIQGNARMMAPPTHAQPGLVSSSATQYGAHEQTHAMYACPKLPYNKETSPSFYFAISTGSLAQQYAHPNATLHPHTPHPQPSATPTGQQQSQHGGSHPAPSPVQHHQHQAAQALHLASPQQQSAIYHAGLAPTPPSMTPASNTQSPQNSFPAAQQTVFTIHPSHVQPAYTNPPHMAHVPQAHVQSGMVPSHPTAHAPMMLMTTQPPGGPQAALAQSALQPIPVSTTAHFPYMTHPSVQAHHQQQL
`COc1ccc(CCN(C)C(=O)c2cc(=O)c3ccccc3o2)cc1OC`: the Potency entry is “inactive”.

Turning to `COc1ccc(C2CC(c3cccs3)=NN2c2ccc(C=O)cc2)cc1` (stereo not drawn), the Potency result is “inactive”.

As for `C/C(=N\NC(=O)C1COc2ccccc2O1)c1ccc(N2CCOCC2)cc1` (stereo not drawn), the Potency entry is “inactive”.

As to `N#Cc1cc2c(=O)n3ccccc3nc2n(-c2ccccc2Cl)c1=O`, the Potency result was “inactive”.

Take `CCN(CC(O)CON=C1c2ccccc2-c2ccccc21)S(=O)(=O)c1ccc(Cl)cc1` (stereo not drawn): the Potency was 17.8 µM (active).

On to `COc1ccccc1C(C[N+](=O)[O-])c1c(N)n(C)c(=O)n(C)c1=O` (stereo not drawn), for which the Potency is 14.1 µM (active).

Consider `COc1ccc(C2C=C(c3ccccc3)Nc3nnnn32)cc1` (stereo not drawn), for which the Potency result was “inactive”.

As for `CC/C(=C\C1CCCCC1)C(NP(=O)(c1ccccc1)c1ccccc1)c1ccccc1` (stereo not drawn), the Potency was 35.5 µM (active).

In the case of `C=CCN(CC=C)CCOc1cccc(Oc2ccccc2)c1`, the Potency entry is “inactive”.

For `COc1cc(OC)nc(-n2ncc(Br)c(Br)c2=O)n1`, the Potency was 10.6 µM (active).

For `Cn1nc(-c2ccccc2)c2nc3ccccc3nc21`, the Potency entry was “inactive”.

Consider `O=C(Nc1ccc(F)cc1)c1sc2cc(C(F)(F)F)cnc2c1-c1cccs1`, for which the Potency result is “inactive”.

For `Cc1c(C)c2cc(Cl)c(O)c(CN3CCCC(C)C3)c2oc1=O` (stereo not drawn), the Potency entry is “inactive”.

As to `COc1ccc(C(=O)Nc2ccc(S(=O)(=O)Nc3nccc(C)n3)cc2)cc1[N+](=O)[O-]`, the Potency entry was “inactive”.

Regarding `NC1=NC[C@H](c2ccccc2)N1CCc1cc(C(F)(F)F)cc(C(F)(F)F)c1`, the Potency is 28.2 µM (active).

Consider `Cc1ccc(-c2cc(C(=O)OCC(=O)N(C)C3CCS(=O)(=O)C3)c3ccccc3n2)o1` (stereo not drawn), for which the Potency entry was “inactive”.

Regarding `Cc1ccc(C)c(Nc2nc3nonc3nc2Nc2cccc(C)c2C)c1`, the Potency was 10 µM (active).

On to `COc1cc(Br)c(/C=C/c2ccc3cccc(O)c3n2)cc1OC`, for which the Potency was 25.1 µM (active).

Turning to `Cc1ccc(-c2ccc(/C=N\NC(=O)c3cc4c(ccc5ccccc54)o3)o2)cc1[N+](=O)[O-]`, the Potency is 37.7 µM (active).

Consider `CCOC(=O)c1sc(-c2ccc(Cl)cc2Cl)nc1O`, for which the Potency entry was “inactive”.

Regarding `COc1ccc(CCC(=O)OCC(=O)Nc2ccc(OC)c(OC)c2)cc1OC`, the Potency result was “inactive”.

For `COc1ccc(-c2nn(-c3ccccc3)cc2C(=O)Nc2ccc(C(=O)O)cc2)cc1OC`, the Potency result is “inactive”.

As to `CC(=O)Oc1ccccc1C(=O)C=Cc1cccc([N+](=O)[O-])c1`, the Potency was 39.8 µM (active).

Regarding `CCCn1c(=N)c(C(=O)NCC2CCCO2)cc2c(=O)n3cc(C)ccc3nc21` (stereo not drawn), the Potency result was “inactive”.

As to `COc1cccc(C2CN(c3ccc(F)cc3F)N=C2c2cccs2)c1OC` (stereo not drawn), the Potency entry is “inactive”.

`CCCn1nc(NC(=O)C(C)(C)C)c2cc3cc(OC)ccc3nc21`: the Potency result is “inactive”.

Regarding `O=C1CN(C(=O)NCC(=O)N2CCCC2)c2ccccc2N1`, the Potency entry was “inactive”.

`Cn1nnc(NC(=S)NC(=O)c2ccc3ccccc3c2)n1`: the Potency entry was “inactive”.

Turning to `O=C(CN1CCN(Cc2ccccc2)CC1)Nc1ccc2c(c1)CCC2`, the Potency entry was “inactive”.

On to `CCOc1ccc(C(C)NC(=O)c2cccs2)cc1OCC` (stereo not drawn), for which the Potency result was “inactive”.

On to `COc1cccc(C(=O)Nc2nnc(-c3ccc(Cl)cc3)o2)c1`, for which the Potency was 35.5 µM (active).

As for `CC(NC(=O)OC(C)(C)C)C(=O)Oc1ccc2ccc(=O)oc2c1` (stereo not drawn), the Potency entry was “inactive”.

In the case of `Cc1c(CC(=O)NCc2ccccc2)c(=O)oc2c(C)c(O)ccc12`, the Potency entry is “inactive”.

Take `Clc1ccccc1N1CCN(Cc2ccco2)CC1`: the Potency result is “inactive”.

For the compound `Cc1nc(N/C(N)=N/C(=O)NC2CCCCC2)nc2ccccc12`, the Potency is 20 µM (active).

With `Cc1ccc(Cl)cc1N1CCN(C(=O)Cc2csc(Nc3nc(S)nc4ccccc34)n2)CC1`, the Potency result is “inactive”.

As for `Cc1ccc(C)c(OC(=O)c2cccnc2)c1`, the Potency entry is “inactive”.

`CCOc1ccc2[nH]c3ccc4nonc4c3c2c1`: the Potency entry was “inactive”.

For `CC(C)CC(N)c1csc(NC(=O)Nc2ccccc2Cc2ccccc2)n1` (stereo not drawn), the Potency is 22.4 µM (active).

On to `C=C(C)CNC(=O)c1ccc2nc(Cc3ccc(OC)cc3)oc2c1`, for which the Potency entry was “inactive”.

In the case of `CSCCC(NC(=O)/C(=C/c1ccc2c(c1)OCO2)NC(=O)c1cccc([N+](=O)[O-])c1)C(=O)O` (stereo not drawn), the Potency result was “inactive”.

As for `C=CCn1c(S)nnc1-c1ccc2ncccc2c1`, the Potency entry was “inactive”.

As for `Cc1cc(C)cc(NC(=O)c2sc3nc(C)cc(C)c3c2N)c1`, the Potency entry was “inactive”.

As to `CC(Oc1ccccc1Cl)C(=O)Nc1ccc(S(=O)(=O)N2CCCC2)cc1` (stereo not drawn), the Potency was 35.5 µM (active).

In the case of `CCCCCCOc1ccc(/C=c2\s/c(=C(/C#N)C(=O)NCc3ccco3)n(-c3ccccc3)c2=O)cc1`, the Potency entry is “inactive”.

Take `O=C(CSc1nnnn1C1CCCCC1)N1CCN(C(=O)c2ccco2)CC1`: the Potency entry was “inactive”.

For the compound `C=C[S+]([O-])c1sc(Cl)c(N2CCOCC2)c1[N+](=O)[O-]` (stereo not drawn), the Potency is 15 µM (active).

For the compound `CCN(CC)C(=O)c1cc(-c2ccc3c(c2)OCO3)on1`, the Potency result is “inactive”.

As for `CCS(=O)(=O)c1ncc(Cl)c(C(=O)Nc2ccc(C)cc2)n1`, the Potency was 35.5 µM (active).

Turning to `CS(=O)(=O)c1nc(-c2ccc(Br)cc2)cc(-c2ccccc2)c1C#N`, the Potency was 28.2 µM (active).

Turning to `Cc1ccc(CNC(=O)CN(c2ccc(C(C)C)cc2)S(=O)(=O)c2c(C)n[nH]c2C)cc1`, the Potency is 35.5 µM (active).

As to `CC1=[N+](C)c2c(ccc3cccnc23)C1(C)C`, the Potency result is “inactive”.

For `COc1ccc(CN(C)CC(O)COc2ccc(-c3ccccc3)cc2)cc1OC` (stereo not drawn), the Potency is 11.2 µM (active).

Consider `Cc1c(CCC(=O)NCCc2ccccc2)c(=O)oc2cc(O)ccc12`, for which the Potency result is “inactive”.

Turning to `COCCSc1ccccc1C(=O)N1CCc2ccccc21`, the Potency entry was “inactive”.

Consider `CCN(CC)c1ccc2c(C)c(-c3ccc(N)cc3)c(=O)oc2c1`, for which the Potency entry is “inactive”.

With `CN1CCN(/C=N/c2nc3ccccc3nc2N2CCCC2)CC1`, the Potency result was “inactive”.

On to `Cc1ccnn1CC(=O)N/N=C/c1c[nH]nc1-c1ccccc1`, for which the Potency result was “inactive”.

`N#Cc1c(C(F)(F)F)cc(-c2ccco2)nc1SCc1ccncc1`: the Potency entry is “inactive”.

In the case of `NC(=O)c1nsc(C(=O)N(c2cccc(O)c2)C(C(=O)NC2CCCC2)c2ccc(Cl)cc2)c1N` (stereo not drawn), the Potency result is “inactive”.

For `O=c1c2cc(N3CCOCC3)ccc2[nH]c(=S)n1CCc1ccccc1`, the Potency result was “inactive”.

Turning to `O=C(NC(=S)N1CCN(c2ccc(Cl)cc2[N+](=O)[O-])CC1)c1cccs1`, the Potency is 17.8 µM (active).

Consider `CN(CC(=O)Nc1ccccc1Sc1ccccc1)C1CCCCC1`, for which the Potency result was “inactive”.

Take `CC(=O)c1cccc(Nc2nc(-c3ccccc3)nc3ccccc23)c1`: the Potency entry was “inactive”.

Turning to `O=c1[nH]c(=O)c2nc(-c3ccc(Cl)cc3)cnc2[nH]1`, the Potency entry is “inactive”.

For the compound `O=C(Cc1cccc2ccccc12)Nc1cc(C(=O)O)cc(C(=O)O)c1`, the Potency result is “inactive”.

Take `CC1CN(CCOCCSc2ccc(Cl)cc2)CC(C)O1` (stereo not drawn): the Potency result was “inactive”.

Regarding `O=C(Nc1ccccc1Cl)C1C(c2ccccc2)C1(Cl)Cl` (stereo not drawn), the Potency entry was “inactive”.
